Records with an inconclusive call do not appear. Activity calls are given as the source filed them. How the source made its calls, unless noted: active means hit-call score of the fitted dose curve at least 0.9, where 1 is the maximum; inconclusive means response in the unintended direction; inactive means score below 0.9.
What was measured:
PGR (gene 5241) [1] = biological target: PGR (gene 5241) (UniProt P06401); assay: TOX21_PR_BLA_Followup_Antagonist_ratio: Tox21 HEK293 Progesterone Receptor (PR) Antagonism Beta-lactamase Follow-Up Assay, Ratio (AID 2283934)
Summary of the method: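 HEK293T PR-UAS-bla, 2% CS-FBS; 6 hr plating, then cpd + R5020 (1 nM final), 16 hr 37C/5% CO2. B/G FRET substrate 2 h RT. Ratio ch2/ch1 vs DMSO; CellTiter-Glo viability multiplexed, autofluorescence checked.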

[2] = TOX21_PR_BLA_Followup_Agonist_viability: Viability Assessment in the Tox21 HEK293 Progesterone Receptor (PR) Agonism Beta-lactamase Follow-Up Assay (AID 2283935);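 further: signal loss means lower viability so actives are cytotoxic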
Summary of the method: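 HEK293T PR-UAS-bla, 3,000 cells/well, 2% CS-FBS; 6 hr pre-incubation; cpd in DMSO, 16 hr 37C; LiveBLAzer 2 hr RT, then CellTiter-Glo 30 min RT, luminescence. Decrease = lost viability.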

[3] = TOX21_PR_BLA_Followup_Antagonist_viability: Viability Assessment in the Tox21 HEK293 Progesterone Receptor (PR) Antagonism Beta-lactamase Follow-Up Assay (AID 2283936);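 further: hits lower the luminescence signal meaning cytotoxicity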
Summary of the method: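 PR-UAS-bla HEK293T cells (3,000/well, 2% charcoal-stripped FBS) given compound plus R5020 agonist, 16 h at 37C. CellTiter-Glo added after bla read, 30 min at room temperature; luminescence loss indicates cytotoxicity.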

[4] = TOX21_PR_LUC_Followup_Agonist_viability: Viability Assessment in the Tox21 HEK293 Progesterone Receptor (PR) Agonism Luciferase Follow-Up Assay (AID 2283941);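 further: loss of signal means cytotoxicity so actives lower viability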
Summary of the method: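 Cells were kept 5 days in charcoal-stripped serum medium before plating HEK293-PR-A-luc at 3,000 cells/well. After 5 h they received DMSO-dissolved compound and incubated 16 h at 37C. Viability was taken from CellTiter-Glo ATP luminescence.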

[5] = biological target: Thyroid hormone receptor alpha (Rattus norvegicus) + Thyroid hormone receptor beta (Rattus norvegicus) (UniProt P18113+P63059); assay: TOX21_TR_LUC_GH3_Agonist_Followup: Tox21 GH3 Thyroid Hormone Receptor Agonism Luciferase Follow-Up Assay (AID 2283939)
Summary of the method: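 Rat GH3 cells (1,500/well) in serum-free assay medium, treated with 15-point series, 92 uM to 5 nM final, for 24 h at 37C. Luciferase via ONE-Glo luminescence; gain of signal fitted against DMSO, T3 positive control.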

THRA (gene 7067) = THRA (gene 7067) (UniProt P10827); assay: TOX21_TRA_COA_Agonist_Followup_ratio: Tox21 Thyroid Hormone Receptor alpha Agonism through Coactivator Recruitment Follow-Up Assay, Ratio (AID 2283948; active means hit-call score of the fitted dose curve at least 0.9, where 1 is the maximum; inactive means score below 0.9)
Summary of the method: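 Read-out is the 520/495 nm emission ratio (ex 340 nm), scaled between DMSO-only wells as 0% and T3 wells as 100%. It reflects fluorescein-SRC-2 peptide recruitment to GST-TRα LBD detected via terbium anti-GST antibody.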

THRB (gene 7068) [6] = biological target: THRB (gene 7068) (UniProt P10828); assay: TOX21_TRB_BLA_Agonist_Followup_ratio: Tox21 Thyroid Hormone Receptor beta Agonism Beta-lactamase (BLA) Follow-Up Assay, Ratio (AID 2283954)
Summary of the method: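 Human TRβ LBD–GAL4 DBD fusion in GeneBLAzer UAS-bla HEK293T cells; 11 concentrations in triplicate, 18 h at 37°C/5% CO2, T3 as agonist control. CCF4-AM substrate 2 h at room temperature; 460:530 nm ratio fitted for gain of signal versus DMSO.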

THRB (gene 7068) [7] = biological target: THRB (gene 7068) (UniProt P10828); assay: TOX21_TRB_COA_Agonist_Followup_ratio: Tox21 Thyroid Hormone Receptor beta Agonism through Coactivator Recruitment Follow-Up Assay, Ratio (AID 2283963; active means hit-call score of the fitted dose curve at least 0.9, where 1 is the maximum; inactive means score below 0.9)
Summary of the method: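 Signal is the 520/495 nm emission ratio (excitation 340 nm), scaled between DMSO-only wells as 0% and T3 wells as 100%. It reflects fluorescein-labeled SRC-2 peptide recruitment to GST-TRβ ligand-binding domain detected via terbium anti-GST antibody.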

[8] = biological target: Retinoic acid receptor RXR-alpha (Homo sapiens) (UniProt P19793); assay: TOX21_TR_RXR_BLA_Agonist_Followup_ratio: Tox21 Thyroid Hormone Receptor beta Retinoid X Receptor alpha (RXRa) Agonism Beta-lactamase (BLA) Follow-Up Assay, Ratio (AID 2283968)
Summary of the method: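 HEK293T RXRa-bla, qHTS; cpd 11-pt conc. in triplicate, 16 h 37C/5% CO2; CCF4-AM 2 h RT; ratio 460:530 nm; agonist direction vs DMSO; 9-cis retinoic acid as positive control.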

[9] = CEETOX_H295R_OHPREG_noMTC: CeeTox H295R High-throughput Steroidogenesis Assay for OH-Pregnenolone (OHPREG), maximum tolerated concentration (MTC) filtered results only (AID 2283912; active means hit-call score of the fitted dose curve at least 0.9, where 1 is the maximum; inactive means score below 0.9); conditions: actives raise or lower the signal
Summary of the method: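 Steroidogenesis in H295R cells (OECD 456, modified): after 48 h forskolin priming and 48 h chemical treatment, secreted 17alpha-hydroxypregnenolone is measured by HPLC-MS/MS. Activity is fitted in both directions against DMSO; concentrations are not filtered by MTT-based MTC.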

[10] = CEETOX_H295R_OHPROG_noMTC: CeeTox H295R High-throughput Steroidogenesis Assay for OH-Progesterone (OHPROG), maximum tolerated concentration (MTC) filtered results only (AID 2283914; active means hit-call score of the fitted dose curve at least 0.9, where 1 is the maximum; inactive means score below 0.9); conditions: actives raise or lower the signal
Summary of the method: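 Forskolin 10 uM, 48 h prestim → test cmpd in DMSO (0.1% final), 48 h → medium MTBE extraction → LC-MS/MS quant of 17alpha-OH-progesterone. Bidirectional fit vs DMSO; no MTT-based MTC filtering.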

[11] = CEETOX_H295R_CORTISOL_noMTC: CeeTox H295R High-throughput Steroidogenesis Assay for Cortisol, maximum tolerated concentration (MTC) filtered results only (AID 2283916; active means hit-call score of the fitted dose curve at least 0.9, where 1 is the maximum; inactive means score below 0.9); conditions: actives raise or lower the signal
Summary of the method: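 Cortisol secretion measured by LC-MS/MS after 48 h chemical treatment (final 0.1% DMSO) of forskolin-primed (10 uM, 48 h) H295R cells; gain or loss fitted relative to DMSO, without maximum-tolerated-concentration filtering.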

[12] = CEETOX_H295R_CORTIC_noMTC: CeeTox H295R High-throughput Steroidogenesis Assay for Corticosterone (CORTIC), maximum tolerated concentration (MTC) filtered results only (AID 2283917; active means hit-call score of the fitted dose curve at least 0.9, where 1 is the maximum; inactive means score below 0.9); conditions: actives raise or lower the signal
Summary of the method: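 Following OECD 456 with minor changes, H295R cultures received 10 uM forskolin for 48 h, then test chemical at 0.1% DMSO for 48 h. Media steroids were extracted and measured by LC-MS/MS.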

[13] = CEETOX_H295R_DOC_noMTC: CeeTox H295R High-throughput Steroidogenesis Assay for DOC, maximum tolerated concentration (MTC) filtered results only (AID 2283918; active means hit-call score of the fitted dose curve at least 0.9, where 1 is the maximum; inactive means score below 0.9); conditions: actives raise or lower the signal
Summary of the method: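 11-Deoxycorticosterone secreted by human adrenal H295R cells quantified by HPLC-MS/MS after 48 h chemical exposure (0.1% DMSO), following 48 h 10 uM forskolin prestimulation. Concentrations not filtered by MTT-derived MTC; bidirectional fitting.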

[14] = CEETOX_H295R_PROG_noMTC: CeeTox H295R High-throughput Steroidogenesis Assay for Progesterone (PROG), maximum tolerated concentration (MTC) filtered results only (AID 2283920; active means hit-call score of the fitted dose curve at least 0.9, where 1 is the maximum; inactive means score below 0.9); conditions: actives raise or lower the signal
Summary of the method: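 H295R cells; forskolin 10 uM x 48 h prestim; test cpd 48 h, 0.1% DMSO final; media progesterone via LC-MS/MS; bidirectional fit vs DMSO; no MTT-based MTC filter applied.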

[15] = TOX21_TRB_BLA_Antagonist_Followup_viability: Viability Assessment in the Tox21 Thyroid Hormone Receptor beta Antagonism Beta-lactamase (BLA) Follow-Up Assay (AID 2283961)
Summary of the method: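 HEK293T cells stably expressing GAL4-DBD/human TRβ-LBD with UAS-bla reporter, 3,000 cells/well in phenol red-free DMEM, 2% charcoal-stripped FBS. Compounds at 11 concentrations in triplicate, 18 h at 37C/5% CO2; viability by CellTiter-Glo luminescence after 30 min at room temperature.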

[16] = TOX21_PR_LUC_Followup_Antagonist_viability: Viability Assessment in the Tox21 HEK293 Progesterone Receptor (PR) Antagonism Luciferase Follow-Up Assay (AID 2283940)
Summary of the method: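 Multiplexed viability counter-screen: after 5 days in charcoal-stripped-FBS medium, HEK293-PR-A-luc cells are plated, pinned with DMSO-dissolved compounds for 16 h at 37C, and ATP content is quantified luminescently via CellTiter-Glo.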

PGR (gene 5241) [17] = biological target: PGR (gene 5241) (UniProt P06401); assay: TOX21_PR_LUC_Followup_Antagonist: Tox21 HEK293 Progesterone Receptor (PR) Antagonism Luciferase Follow-Up Assay (AID 2283938);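 further: curve fitted upward as signal gain over DMSO baseline despite antagonist label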
Summary of the method: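 HEK293-PR-A-luc cells were precultured 5 days in medium with 10% charcoal-stripped FBS, seeded 3,000/well, then exposed to compounds in DMSO for 16 h at 37C. Luciferase was read by ONE-Glo luminescence after 30 min at room temperature.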

PGR (gene 5241) [18] = biological target: PGR (gene 5241) (UniProt P06401); assay: TOX21_PR_BLA_Followup_Agonist_ratio: Tox21 HEK293 Progesterone Receptor (PR) Agonism Beta-lactamase Follow-Up Assay, Ratio (AID 2283933)
Summary of the method: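 HEK293T PR-UAS-bla, 2% CS-FBS; 6 hr preincubation, cpd/DMSO pinned, 16 hr 37C/5% CO2; LiveBLAzer B/G 2 hr RT; FRET ch2/ch1 ratio, agonist direction vs DMSO. Viability by CellTiter-Glo in same wells.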

PGR (gene 5241) [19] = biological target: PGR (gene 5241) (UniProt P06401); assay: TOX21_PR_LUC_Followup_Agonist: Tox21 HEK293 Progesterone Receptor (PR) Agonism Luciferase Follow-Up Assay (AID 2283937; active means hit-call score of the fitted dose curve at least 0.9, where 1 is the maximum; inactive means score below 0.9)
Summary of the method: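 Cells: HEK293-PR-A-luc, 3,000/well, 10% charcoal-stripped FBS assay medium. Compound added after 5 h; 16 h, 37C, 0% CO2. ONE-Glo luciferase, luminescence. Positive fit vs DMSO.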

Measured: AC50

Chain of THRA (gene 7067) (P10827 whole entry, looked up, the tested form may be a part): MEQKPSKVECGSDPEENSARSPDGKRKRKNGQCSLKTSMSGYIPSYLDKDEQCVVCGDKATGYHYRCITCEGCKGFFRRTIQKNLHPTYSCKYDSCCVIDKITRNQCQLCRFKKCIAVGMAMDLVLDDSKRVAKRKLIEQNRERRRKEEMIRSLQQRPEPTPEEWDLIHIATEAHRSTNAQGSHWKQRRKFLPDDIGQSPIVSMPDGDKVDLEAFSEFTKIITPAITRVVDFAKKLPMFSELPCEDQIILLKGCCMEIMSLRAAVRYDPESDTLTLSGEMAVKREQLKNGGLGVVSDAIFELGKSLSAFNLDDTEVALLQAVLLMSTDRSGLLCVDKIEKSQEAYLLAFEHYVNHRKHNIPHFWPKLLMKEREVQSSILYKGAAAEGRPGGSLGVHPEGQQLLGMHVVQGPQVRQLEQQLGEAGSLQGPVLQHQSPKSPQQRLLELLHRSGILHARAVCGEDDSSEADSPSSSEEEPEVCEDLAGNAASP
Chain of Retinoic acid receptor RXR-alpha (Homo sapiens) (P19793 whole entry, looked up): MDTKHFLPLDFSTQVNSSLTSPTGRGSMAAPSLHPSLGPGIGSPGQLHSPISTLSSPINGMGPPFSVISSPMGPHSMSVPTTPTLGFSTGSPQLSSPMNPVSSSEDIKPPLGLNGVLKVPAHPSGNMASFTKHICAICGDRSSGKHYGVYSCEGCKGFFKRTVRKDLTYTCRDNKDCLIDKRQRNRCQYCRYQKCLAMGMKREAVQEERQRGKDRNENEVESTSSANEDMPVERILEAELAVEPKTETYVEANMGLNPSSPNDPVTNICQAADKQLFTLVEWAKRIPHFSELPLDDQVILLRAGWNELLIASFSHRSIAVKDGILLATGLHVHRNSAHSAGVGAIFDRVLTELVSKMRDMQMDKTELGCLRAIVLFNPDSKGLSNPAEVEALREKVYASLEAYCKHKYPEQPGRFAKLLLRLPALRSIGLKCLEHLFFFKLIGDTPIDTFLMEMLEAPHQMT
Chain of Thyroid hormone receptor alpha (Rattus norvegicus) + Thyroid hormone receptor beta (Rattus norvegicus) (P63059 whole entry, looked up): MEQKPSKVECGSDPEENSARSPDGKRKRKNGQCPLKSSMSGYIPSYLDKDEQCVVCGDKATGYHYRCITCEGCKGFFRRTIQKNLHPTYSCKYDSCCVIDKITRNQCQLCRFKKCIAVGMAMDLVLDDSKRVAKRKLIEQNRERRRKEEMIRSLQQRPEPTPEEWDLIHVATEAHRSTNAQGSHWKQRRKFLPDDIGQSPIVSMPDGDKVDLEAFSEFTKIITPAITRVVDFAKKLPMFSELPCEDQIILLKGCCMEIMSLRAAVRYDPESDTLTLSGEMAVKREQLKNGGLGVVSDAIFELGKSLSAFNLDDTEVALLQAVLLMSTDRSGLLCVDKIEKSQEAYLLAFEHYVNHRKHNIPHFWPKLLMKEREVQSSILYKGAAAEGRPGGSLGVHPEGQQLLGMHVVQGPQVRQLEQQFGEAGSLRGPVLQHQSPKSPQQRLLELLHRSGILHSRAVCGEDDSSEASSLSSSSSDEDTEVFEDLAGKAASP
Chain of Thyroid hormone receptor alpha (Rattus norvegicus) + Thyroid hormone receptor beta (Rattus norvegicus) (P18113 whole entry, looked up): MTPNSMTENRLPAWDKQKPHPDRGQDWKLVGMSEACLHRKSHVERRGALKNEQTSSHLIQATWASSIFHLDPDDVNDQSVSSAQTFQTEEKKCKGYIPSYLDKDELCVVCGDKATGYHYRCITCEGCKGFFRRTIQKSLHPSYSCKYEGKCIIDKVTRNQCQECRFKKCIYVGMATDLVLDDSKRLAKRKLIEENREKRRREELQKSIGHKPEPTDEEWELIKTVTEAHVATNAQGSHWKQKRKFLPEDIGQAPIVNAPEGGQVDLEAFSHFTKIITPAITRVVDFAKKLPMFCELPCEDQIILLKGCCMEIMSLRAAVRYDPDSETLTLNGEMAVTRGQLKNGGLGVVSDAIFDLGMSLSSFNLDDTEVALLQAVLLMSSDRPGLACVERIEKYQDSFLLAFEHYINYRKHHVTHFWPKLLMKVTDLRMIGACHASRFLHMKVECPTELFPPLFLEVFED
Chain of THRB (gene 7068) (P10828 whole entry, looked up, the tested form may be a part): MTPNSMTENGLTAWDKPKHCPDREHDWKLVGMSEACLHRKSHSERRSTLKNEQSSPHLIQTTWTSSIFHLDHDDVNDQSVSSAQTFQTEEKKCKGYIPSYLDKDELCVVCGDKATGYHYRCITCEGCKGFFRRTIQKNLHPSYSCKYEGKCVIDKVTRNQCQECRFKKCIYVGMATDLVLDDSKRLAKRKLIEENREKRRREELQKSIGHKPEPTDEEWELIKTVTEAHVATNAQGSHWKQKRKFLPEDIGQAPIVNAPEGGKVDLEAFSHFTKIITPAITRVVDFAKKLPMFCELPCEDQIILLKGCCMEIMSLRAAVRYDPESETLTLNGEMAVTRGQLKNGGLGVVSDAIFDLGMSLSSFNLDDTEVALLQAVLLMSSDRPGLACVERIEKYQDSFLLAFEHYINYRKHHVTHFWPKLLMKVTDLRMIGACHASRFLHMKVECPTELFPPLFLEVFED
Chain of PGR (gene 5241) (P06401 whole entry, looked up): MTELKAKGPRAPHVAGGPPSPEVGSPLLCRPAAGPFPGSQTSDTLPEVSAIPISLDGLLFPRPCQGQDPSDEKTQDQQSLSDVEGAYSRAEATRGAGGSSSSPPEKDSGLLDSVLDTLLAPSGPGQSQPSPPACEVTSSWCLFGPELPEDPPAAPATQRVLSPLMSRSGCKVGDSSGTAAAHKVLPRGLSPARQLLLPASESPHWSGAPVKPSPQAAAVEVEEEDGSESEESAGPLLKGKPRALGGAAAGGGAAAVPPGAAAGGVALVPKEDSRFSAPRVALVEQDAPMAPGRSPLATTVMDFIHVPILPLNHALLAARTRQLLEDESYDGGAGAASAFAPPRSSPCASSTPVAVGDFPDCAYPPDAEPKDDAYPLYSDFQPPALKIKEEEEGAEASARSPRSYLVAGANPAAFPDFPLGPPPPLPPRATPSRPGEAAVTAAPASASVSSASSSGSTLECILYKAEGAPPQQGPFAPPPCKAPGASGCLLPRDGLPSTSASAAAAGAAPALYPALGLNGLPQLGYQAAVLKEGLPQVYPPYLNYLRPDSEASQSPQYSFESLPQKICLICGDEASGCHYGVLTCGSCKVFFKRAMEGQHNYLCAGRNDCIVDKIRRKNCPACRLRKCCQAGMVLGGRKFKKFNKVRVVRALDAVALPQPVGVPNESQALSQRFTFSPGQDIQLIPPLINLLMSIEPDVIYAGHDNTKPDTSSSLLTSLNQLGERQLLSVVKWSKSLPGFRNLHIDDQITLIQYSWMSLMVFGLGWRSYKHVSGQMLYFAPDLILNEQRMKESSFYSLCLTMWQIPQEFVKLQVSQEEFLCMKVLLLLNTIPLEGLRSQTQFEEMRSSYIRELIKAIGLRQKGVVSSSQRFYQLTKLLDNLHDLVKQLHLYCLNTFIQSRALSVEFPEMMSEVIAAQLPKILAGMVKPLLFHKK

O=C(Oc1ccccc1)c1ccc(O)cc1
inactive: PGR (gene 5241) [1] | [2] | [3] | [4]

CC(=O)OCCC(C)CC(C)(C)C (centres undefined)
inactive: [5] | THRA (gene 7067) | THRB (gene 7068) [6] | THRB (gene 7068) [7] | [8]

Nc1ccc(S(N)(=O)=O)cc1
inactive: THRA (gene 7067) | THRB (gene 7068) [6] | THRB (gene 7068) [7] | [8]

CC(CCO)CCCC(C)(C)O (centres undefined)
active: [5] 1.44 µM
inactive: THRA (gene 7067) | THRB (gene 7068) [7] | [8]

CC1CC(OC(=O)c2ccccc2O)CC(C)(C)C1 (centres undefined)
inactive: [9] | [10] | [11] | [12] | [13] | [14]

CC(=O)O[C@]1(C(C)=O)CC[C@H]2[C@@H]3C[C@H](C)C4=CC(=O)CC[C@]4(C)[C@H]3CC[C@@]21C
inactive: [15]

Cc1ccc(C(C)C)cc1O
active: [10] 33 µM | [14] 41.4 µM
inactive: [9] | [11] | [12] | [13]

C[C@H]1C[C@H]2[C@@H]3CCC4=CC(=O)C=C[C@]4(C)[C@@]3(F)[C@@H](O)C[C@]2(C)[C@@]1(O)C(=O)COP(=O)(O)O
inactive: PGR (gene 5241) [1] | [2] | [3] | [16] | [4]

Cc1cccc(C)c1[N+](=O)[O-]
inactive: [5] | THRA (gene 7067) | THRB (gene 7068) [6] | THRB (gene 7068) [7] | [8]

COC(=O)C1=C(C)NC(C)=C(C(=O)OCCN(C)Cc2ccccc2)C1c1cccc([N+](=O)[O-])c1 (centres undefined)
active: PGR (gene 5241) [1] 25 µM | [2] 79.9 µM | [3] 72.7 µM | PGR (gene 5241) [17] 21.8 µM
inactive: [16] | [4]

CC(=O)[C@H]1CC[C@H]2[C@@H]3CC=C4C[C@@H](O)CC[C@]4(C)[C@H]3CC[C@]12C
inactive: PGR (gene 5241) [1] | [2] | [3] | PGR (gene 5241) [17] | [4]

CCCc1c(OCCCOc2ccc(OCC(=O)O)cc2)ccc(C(C)=O)c1O
active: PGR (gene 5241) [1] 31.5 µM | PGR (gene 5241) [17] 63.6 µM
inactive: PGR (gene 5241) [18] | [2] | [3] | PGR (gene 5241) [19] | [16] | [4]

C#C[C@]1(O)CC[C@H]2[C@@H]3CCC4=Cc5oncc5C[C@]4(C)[C@H]3CC[C@@]21C
inactive: [2] | [3] | PGR (gene 5241) [17] | [16] | [4]
active: PGR (gene 5241) [1] 0.0919 µM

O=c1cc(-c2ccccc2)oc2cc(O)cc(O)c12
active: PGR (gene 5241) [1] 8.76 µM | PGR (gene 5241) [19] 31 µM
inactive: PGR (gene 5241) [18] | [2] | [3] | PGR (gene 5241) [17] | [16] | [4]

C[C@H]1C[C@@H]2[C@H]([C@@H](O)C[C@@]3(C)[C@H]2CC[C@]3(O)C(=O)CO)[C@@]2(C)C=CC(=O)C=C12
active: PGR (gene 5241) [18] 58.7 µM | PGR (gene 5241) [19] 0.334 µM
inactive: PGR (gene 5241) [1] | [2] | [3]

C[C@]12CC[C@H]3[C@@H](CCC4=CC(=O)CC[C@@]43C)[C@@H]1CC[C@@H]2C(=O)CO
inactive: PGR (gene 5241) [1] | [2] | [3] | PGR (gene 5241) [17] | [16] | [4]

Reference: PubChem BioAssay (EPA / NIEHS)
